Data as given in ChEMBL document CHEMBL1961873, “Compounds: GSK PKIS; Assays: Nanosyn kinase panel” (2012).

What was measured:
[1] = target: Sphingosine kinase 1 (Homo sapiens) (UniProt Q9NYA1); details: at 1 µM;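 note: mean SPHK1 inhibition value reported from the GSK PKIS kinase panel screen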
[2] = target: T1, Sphingosine kinase 2 (Homo sapiens) (UniProt Q9NRA0); details: at 0.1 µM
T1 sequence (whole entry): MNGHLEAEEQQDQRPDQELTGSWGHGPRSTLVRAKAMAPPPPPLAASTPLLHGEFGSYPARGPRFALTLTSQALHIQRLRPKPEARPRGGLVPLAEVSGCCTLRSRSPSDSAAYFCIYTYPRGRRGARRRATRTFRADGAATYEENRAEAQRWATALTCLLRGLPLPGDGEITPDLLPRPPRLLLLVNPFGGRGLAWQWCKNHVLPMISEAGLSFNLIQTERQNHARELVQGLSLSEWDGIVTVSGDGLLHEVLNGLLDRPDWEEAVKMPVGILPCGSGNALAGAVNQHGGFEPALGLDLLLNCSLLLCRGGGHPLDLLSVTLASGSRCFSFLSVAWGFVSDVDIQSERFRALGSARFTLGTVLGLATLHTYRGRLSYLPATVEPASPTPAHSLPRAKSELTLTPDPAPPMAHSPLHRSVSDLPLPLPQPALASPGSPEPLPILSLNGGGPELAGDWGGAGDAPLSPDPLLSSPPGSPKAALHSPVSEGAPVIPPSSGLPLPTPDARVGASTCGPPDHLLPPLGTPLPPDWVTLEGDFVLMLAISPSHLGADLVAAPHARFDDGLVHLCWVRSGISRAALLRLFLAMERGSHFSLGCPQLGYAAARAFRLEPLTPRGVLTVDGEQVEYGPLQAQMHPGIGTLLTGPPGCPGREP

[3] = target: T1, Sphingosine kinase 2 (Homo sapiens); details: at 1 µM
[4] = target: Casein kinase II subunit alpha (Homo sapiens) (UniProt P68400); details: at 0.1 µM
[5] = target: Casein kinase II subunit alpha (Homo sapiens) (UniProt P68400); details: at 1 µM
[6] = target: T2, Inhibitor of nuclear factor kappa-B kinase subunit alpha (Homo sapiens) (UniProt O15111); details: at 0.1 µM
T2 sequence (whole entry): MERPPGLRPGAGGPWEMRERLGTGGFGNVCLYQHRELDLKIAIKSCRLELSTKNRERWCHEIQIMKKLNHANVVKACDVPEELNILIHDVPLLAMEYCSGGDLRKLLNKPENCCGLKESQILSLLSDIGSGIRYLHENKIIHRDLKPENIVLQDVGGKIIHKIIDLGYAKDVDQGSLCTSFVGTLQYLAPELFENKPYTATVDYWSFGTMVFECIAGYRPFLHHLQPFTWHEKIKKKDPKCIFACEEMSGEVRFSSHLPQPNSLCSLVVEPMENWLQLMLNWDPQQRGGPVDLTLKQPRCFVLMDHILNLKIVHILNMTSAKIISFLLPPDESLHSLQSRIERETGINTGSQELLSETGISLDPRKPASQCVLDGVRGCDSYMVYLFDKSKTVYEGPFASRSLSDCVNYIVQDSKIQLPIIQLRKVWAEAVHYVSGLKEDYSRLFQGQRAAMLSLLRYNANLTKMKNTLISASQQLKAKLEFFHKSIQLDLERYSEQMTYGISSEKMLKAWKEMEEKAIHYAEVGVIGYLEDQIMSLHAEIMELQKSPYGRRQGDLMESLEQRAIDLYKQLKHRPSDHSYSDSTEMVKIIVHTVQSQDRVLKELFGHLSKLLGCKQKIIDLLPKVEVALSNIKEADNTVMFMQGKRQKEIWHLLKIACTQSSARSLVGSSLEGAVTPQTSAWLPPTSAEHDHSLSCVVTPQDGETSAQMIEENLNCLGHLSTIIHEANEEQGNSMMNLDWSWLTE

[7] = target: T2, Inhibitor of nuclear factor kappa-B kinase subunit alpha (Homo sapiens); details: at 1 µM
[8] = target: T3, Inhibitor of nuclear factor kappa-B kinase subunit beta (Homo sapiens) (UniProt O14920); details: at 0.1 µM
T3 sequence (whole entry): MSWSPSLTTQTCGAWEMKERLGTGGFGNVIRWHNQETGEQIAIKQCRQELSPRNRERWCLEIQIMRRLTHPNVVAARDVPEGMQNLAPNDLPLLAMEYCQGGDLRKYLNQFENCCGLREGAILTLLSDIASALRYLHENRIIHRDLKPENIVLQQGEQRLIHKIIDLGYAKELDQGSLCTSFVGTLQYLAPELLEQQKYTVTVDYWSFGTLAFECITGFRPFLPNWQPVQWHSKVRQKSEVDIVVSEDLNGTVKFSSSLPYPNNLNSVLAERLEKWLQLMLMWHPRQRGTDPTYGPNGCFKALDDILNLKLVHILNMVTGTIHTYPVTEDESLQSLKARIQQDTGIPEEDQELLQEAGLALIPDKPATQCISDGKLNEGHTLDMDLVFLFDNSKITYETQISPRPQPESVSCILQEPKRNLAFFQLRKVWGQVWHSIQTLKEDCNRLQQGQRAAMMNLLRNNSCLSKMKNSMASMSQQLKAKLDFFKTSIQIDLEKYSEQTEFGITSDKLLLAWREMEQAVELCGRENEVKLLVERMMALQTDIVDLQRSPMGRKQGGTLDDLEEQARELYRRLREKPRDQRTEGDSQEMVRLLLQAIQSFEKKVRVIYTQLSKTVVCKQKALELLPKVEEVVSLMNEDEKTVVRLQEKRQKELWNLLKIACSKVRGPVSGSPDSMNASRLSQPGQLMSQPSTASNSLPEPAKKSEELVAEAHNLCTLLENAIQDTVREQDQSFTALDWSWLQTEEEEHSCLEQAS

[9] = target: T3, Inhibitor of nuclear factor kappa-B kinase subunit beta (Homo sapiens); details: at 1 µM
[10] = target: T4, Inhibitor of nuclear factor kappa-B kinase subunit epsilon (Homo sapiens) (UniProt Q14164); details: at 0.1 µM
T4 sequence (whole entry): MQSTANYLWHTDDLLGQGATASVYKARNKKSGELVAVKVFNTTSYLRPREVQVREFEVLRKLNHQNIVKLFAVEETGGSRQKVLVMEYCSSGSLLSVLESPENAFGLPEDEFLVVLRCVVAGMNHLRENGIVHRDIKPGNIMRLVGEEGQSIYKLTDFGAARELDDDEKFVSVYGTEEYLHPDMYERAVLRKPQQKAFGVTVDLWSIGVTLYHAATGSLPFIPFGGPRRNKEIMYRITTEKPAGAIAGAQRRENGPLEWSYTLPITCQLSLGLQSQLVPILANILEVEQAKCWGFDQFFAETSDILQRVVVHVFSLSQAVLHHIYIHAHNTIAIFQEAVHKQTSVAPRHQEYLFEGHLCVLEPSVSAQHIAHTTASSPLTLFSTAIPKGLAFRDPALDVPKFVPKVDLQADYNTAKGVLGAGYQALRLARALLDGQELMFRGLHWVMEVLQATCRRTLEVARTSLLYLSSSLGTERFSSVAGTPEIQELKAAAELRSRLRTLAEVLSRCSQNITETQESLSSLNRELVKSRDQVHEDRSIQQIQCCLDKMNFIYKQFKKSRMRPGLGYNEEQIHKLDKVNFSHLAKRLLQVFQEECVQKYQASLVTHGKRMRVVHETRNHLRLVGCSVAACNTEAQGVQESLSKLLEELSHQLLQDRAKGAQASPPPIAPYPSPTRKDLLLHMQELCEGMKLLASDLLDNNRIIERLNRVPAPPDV

[11] = target: T4, Inhibitor of nuclear factor kappa-B kinase subunit epsilon (Homo sapiens); details: at 1 µM
[12] = target: T5, Serine/threonine-protein kinase Nek1 (Homo sapiens) (UniProt Q96PY6); details: at 0.1 µM
T5 sequence (whole entry): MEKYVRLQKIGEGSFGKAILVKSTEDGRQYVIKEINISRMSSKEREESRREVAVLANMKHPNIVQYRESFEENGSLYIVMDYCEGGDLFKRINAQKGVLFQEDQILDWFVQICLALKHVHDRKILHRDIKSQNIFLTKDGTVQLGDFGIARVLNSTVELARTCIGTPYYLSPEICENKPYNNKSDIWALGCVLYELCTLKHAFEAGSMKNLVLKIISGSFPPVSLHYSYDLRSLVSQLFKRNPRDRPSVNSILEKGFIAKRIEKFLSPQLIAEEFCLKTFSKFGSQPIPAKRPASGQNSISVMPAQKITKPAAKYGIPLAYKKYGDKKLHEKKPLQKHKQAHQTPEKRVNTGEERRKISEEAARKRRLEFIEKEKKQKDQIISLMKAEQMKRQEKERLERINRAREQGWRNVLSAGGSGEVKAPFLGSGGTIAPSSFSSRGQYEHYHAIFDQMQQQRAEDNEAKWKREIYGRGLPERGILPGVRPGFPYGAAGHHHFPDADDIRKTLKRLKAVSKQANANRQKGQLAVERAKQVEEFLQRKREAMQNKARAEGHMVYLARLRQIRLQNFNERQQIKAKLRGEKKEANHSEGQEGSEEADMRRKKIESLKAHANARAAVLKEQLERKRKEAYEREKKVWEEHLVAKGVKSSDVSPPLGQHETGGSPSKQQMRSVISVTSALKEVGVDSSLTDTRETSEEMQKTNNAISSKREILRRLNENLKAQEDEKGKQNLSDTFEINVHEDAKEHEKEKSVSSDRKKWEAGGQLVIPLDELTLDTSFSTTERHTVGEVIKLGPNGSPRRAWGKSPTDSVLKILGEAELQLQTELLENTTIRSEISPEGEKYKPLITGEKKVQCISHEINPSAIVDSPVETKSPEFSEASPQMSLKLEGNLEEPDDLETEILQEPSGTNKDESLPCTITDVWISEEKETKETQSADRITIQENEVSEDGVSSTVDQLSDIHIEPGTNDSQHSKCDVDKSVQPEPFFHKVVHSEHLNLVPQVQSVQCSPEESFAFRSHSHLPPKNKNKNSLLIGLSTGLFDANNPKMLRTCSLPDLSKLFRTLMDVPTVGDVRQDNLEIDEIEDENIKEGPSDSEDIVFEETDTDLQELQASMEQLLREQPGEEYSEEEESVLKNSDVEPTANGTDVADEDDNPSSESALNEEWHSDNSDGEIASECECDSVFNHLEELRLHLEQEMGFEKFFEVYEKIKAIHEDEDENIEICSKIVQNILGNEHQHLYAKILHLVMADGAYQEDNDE

[13] = target: T5, Serine/threonine-protein kinase Nek1 (Homo sapiens); details: at 1 µM
[14] = target: T6, Serine/threonine-protein kinase Nek2 (Homo sapiens) (UniProt P51955); details: at 0.1 µM
T6 sequence (whole entry): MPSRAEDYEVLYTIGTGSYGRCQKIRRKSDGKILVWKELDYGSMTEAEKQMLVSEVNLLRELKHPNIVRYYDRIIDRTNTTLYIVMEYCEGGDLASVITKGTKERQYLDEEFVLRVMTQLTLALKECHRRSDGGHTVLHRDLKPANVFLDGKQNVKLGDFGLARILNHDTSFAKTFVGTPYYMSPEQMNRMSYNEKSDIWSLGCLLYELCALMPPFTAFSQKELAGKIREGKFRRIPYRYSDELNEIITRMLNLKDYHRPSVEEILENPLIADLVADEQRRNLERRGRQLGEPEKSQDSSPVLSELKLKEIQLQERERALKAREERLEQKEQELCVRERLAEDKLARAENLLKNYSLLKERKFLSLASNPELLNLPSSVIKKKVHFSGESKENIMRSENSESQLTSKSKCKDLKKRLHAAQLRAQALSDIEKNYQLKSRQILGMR

[15] = target: T6, Serine/threonine-protein kinase Nek2 (Homo sapiens); details: at 1 µM
[16] = target: Serine/threonine-protein kinase Nek6 (Homo sapiens) (UniProt Q9HC98); details: at 0.1 µM
[17] = target: Serine/threonine-protein kinase Nek6 (Homo sapiens) (UniProt Q9HC98); details: at 1 µM
[18] = target: Serine/threonine-protein kinase Nek7 (Homo sapiens) (UniProt Q8TDX7); details: at 0.1 µM
[19] = target: Serine/threonine-protein kinase Nek7 (Homo sapiens) (UniProt Q8TDX7); details: at 1 µM
[20] = target: T7, Serine/threonine-protein kinase Nek9 (Homo sapiens) (UniProt Q8TD19); details: at 0.1 µM;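 note: reported value is the mean percent inhibition of NEK9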
T7 sequence (whole entry): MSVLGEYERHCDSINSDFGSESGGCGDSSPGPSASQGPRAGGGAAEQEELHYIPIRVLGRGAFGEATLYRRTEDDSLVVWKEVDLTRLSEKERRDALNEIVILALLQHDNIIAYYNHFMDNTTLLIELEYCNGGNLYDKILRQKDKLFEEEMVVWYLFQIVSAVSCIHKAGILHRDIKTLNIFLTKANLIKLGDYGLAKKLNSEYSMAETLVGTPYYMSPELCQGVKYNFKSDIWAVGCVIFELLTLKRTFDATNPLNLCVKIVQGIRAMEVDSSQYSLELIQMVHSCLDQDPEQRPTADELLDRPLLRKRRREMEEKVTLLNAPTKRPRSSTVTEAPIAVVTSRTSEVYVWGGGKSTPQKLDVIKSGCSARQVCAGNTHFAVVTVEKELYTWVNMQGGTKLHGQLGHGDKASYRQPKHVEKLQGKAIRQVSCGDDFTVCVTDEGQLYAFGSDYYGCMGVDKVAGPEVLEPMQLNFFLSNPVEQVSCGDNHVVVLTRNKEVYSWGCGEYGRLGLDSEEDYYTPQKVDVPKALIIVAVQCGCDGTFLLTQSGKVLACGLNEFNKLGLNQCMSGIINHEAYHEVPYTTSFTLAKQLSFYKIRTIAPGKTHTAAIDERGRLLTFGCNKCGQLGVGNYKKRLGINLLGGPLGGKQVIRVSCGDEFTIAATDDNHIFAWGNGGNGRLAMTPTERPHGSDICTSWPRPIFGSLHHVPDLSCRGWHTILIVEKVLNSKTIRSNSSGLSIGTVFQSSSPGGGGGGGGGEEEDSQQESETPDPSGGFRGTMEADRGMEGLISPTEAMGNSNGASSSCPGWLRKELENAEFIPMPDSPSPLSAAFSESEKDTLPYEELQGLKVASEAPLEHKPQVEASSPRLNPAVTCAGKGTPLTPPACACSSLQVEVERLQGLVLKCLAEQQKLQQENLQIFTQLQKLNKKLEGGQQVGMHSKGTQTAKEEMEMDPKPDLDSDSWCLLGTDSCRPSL

Casein kinase II subunit alpha (Homo sapiens), sequence (P68400 whole entry, looked up): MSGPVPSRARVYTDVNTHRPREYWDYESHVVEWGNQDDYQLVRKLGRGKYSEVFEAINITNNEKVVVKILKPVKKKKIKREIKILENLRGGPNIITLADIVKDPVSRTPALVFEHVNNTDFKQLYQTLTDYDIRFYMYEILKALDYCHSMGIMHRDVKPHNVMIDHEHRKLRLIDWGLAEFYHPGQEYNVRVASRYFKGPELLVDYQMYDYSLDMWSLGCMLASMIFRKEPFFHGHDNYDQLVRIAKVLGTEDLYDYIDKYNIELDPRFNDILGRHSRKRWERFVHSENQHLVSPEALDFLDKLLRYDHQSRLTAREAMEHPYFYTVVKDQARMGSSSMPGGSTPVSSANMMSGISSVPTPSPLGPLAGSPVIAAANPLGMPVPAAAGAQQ
Serine/threonine-protein kinase Nek7 (Homo sapiens), sequence (Q8TDX7 whole entry, looked up): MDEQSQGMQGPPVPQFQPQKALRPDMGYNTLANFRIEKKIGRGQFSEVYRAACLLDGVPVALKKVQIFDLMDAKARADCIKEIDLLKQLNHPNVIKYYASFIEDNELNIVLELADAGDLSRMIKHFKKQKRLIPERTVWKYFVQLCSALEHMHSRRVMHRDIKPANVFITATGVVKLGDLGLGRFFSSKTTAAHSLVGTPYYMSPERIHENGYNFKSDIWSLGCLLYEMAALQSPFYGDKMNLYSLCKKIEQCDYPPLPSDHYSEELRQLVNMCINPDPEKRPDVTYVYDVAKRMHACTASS
Serine/threonine-protein kinase Nek6 (Homo sapiens), sequence (Q9HC98 whole entry): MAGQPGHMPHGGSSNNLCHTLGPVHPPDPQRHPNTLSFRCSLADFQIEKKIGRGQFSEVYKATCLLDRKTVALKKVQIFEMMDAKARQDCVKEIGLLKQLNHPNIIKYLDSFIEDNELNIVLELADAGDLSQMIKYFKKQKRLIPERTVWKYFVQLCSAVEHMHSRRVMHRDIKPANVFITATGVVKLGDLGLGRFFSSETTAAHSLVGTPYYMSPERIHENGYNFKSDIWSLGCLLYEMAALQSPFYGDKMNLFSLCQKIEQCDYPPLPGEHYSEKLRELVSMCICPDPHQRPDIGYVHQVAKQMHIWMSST
Sphingosine kinase 1 (Homo sapiens), sequence (Q9NYA1 whole entry): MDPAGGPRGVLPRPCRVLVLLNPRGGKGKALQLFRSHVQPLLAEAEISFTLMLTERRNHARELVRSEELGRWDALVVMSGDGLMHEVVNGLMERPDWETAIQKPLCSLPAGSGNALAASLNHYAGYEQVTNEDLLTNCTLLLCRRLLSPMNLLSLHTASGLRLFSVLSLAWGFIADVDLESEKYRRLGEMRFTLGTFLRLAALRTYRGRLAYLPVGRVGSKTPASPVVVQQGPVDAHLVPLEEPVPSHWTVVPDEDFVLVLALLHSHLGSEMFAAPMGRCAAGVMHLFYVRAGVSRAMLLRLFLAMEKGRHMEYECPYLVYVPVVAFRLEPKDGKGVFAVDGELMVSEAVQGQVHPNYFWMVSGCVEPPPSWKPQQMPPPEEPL

SMILES	inhibition [1]	inhibition [2]	inhibition [3]	inhibition [4]	inhibition [5]	inhibition [6]	inhibition [7]	inhibition [8]	inhibition [9]	inhibition [10]	inhibition [11]	inhibition [12]	inhibition [13]	inhibition [14]	inhibition [15]	inhibition [16]	inhibition [17]	inhibition [18]	inhibition [19]	inhibition [20]
COc1cc2c(cc1Nc1nc(Nc3cccc(F)c3C(N)=O)c3cc[nH]c3n1)N(C(=O)CN1CCN(C(C)C)CC1)CC2	1.21%	-0.45%	-0.67%	6.72%	10.1%	2.84%	4.05%	5.51%	1.47%	3.12%	2.31%	2.53%	6.64%	2.3%	2.17%	1.18%	1.05%	3.3%	6.3%	0.4%
CC(C)c1ccc(-c2cc(-c3c[nH]nc3-c3ccccn3)ccn2)cc1	-1.66%	-0.31%	-1.09%	0.16%	0.83%	7.45%	-4.49%	1.97%	-0.35%	1.33%	1.35%	0.4%	0.95%	1.77%	1.63%	1.08%	-0.92%	2.44%	0.94%	3.68%
